Of roughly 6,500 targets only a part is listed; those with a hit were picked by preference. About 2% of all pairs of compound and target were hits. A number with no mark means an inactive call.

These results are taken from the supplement of paper PMC11006884.

Chain of UniProt P30626 (P30626 whole entry, looked up): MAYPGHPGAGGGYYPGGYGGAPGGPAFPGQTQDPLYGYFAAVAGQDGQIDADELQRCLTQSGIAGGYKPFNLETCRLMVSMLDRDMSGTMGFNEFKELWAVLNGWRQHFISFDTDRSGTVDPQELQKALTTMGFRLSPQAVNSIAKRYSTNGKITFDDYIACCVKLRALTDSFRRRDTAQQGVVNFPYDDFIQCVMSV
Chain of UniProt P28340 (P28340 whole entry, looked up): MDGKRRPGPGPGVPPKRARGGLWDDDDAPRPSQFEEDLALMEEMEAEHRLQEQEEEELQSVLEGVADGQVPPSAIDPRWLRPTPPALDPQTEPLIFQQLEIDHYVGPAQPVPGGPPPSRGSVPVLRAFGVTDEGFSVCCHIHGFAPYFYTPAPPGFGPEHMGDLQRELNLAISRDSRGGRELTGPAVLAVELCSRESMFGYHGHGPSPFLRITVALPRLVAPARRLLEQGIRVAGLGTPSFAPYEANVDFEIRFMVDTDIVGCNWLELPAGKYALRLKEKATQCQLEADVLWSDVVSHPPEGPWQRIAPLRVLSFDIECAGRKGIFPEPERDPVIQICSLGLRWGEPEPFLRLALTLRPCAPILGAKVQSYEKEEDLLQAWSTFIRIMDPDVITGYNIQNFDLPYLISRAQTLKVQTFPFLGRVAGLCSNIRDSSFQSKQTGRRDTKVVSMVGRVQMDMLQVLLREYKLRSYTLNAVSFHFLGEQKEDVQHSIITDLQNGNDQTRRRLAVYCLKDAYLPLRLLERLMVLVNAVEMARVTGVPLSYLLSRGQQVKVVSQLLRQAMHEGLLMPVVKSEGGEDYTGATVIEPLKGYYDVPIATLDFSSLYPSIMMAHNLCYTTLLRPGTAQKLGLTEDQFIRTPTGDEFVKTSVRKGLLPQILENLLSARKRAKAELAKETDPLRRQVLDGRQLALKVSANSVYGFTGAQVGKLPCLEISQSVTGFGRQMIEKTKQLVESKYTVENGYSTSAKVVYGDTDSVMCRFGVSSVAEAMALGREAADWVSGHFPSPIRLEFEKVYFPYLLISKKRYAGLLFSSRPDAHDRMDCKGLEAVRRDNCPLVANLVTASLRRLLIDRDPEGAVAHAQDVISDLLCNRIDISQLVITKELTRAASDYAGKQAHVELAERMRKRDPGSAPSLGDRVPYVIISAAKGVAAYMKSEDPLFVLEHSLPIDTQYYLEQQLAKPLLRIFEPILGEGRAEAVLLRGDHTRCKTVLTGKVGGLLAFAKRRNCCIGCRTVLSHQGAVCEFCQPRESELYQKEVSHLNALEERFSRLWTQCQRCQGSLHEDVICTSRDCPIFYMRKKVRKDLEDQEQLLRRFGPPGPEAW
Chain of UniProt P50990 (P50990 whole entry, looked up): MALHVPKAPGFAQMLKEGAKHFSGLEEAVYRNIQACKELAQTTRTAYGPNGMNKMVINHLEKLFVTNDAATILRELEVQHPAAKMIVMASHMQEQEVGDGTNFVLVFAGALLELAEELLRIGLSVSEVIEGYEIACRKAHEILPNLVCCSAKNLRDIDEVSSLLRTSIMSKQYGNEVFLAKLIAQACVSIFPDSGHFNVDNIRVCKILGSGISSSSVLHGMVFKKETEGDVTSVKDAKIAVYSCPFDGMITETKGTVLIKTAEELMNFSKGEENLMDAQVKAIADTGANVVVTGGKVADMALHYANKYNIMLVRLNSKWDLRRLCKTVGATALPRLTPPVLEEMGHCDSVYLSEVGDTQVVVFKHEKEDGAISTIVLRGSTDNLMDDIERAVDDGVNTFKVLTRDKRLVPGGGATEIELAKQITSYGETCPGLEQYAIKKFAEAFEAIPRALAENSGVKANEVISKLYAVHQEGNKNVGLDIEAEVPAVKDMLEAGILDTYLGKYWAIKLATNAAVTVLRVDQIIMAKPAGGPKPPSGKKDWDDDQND
Chain of UniProt P00390 (P00390 whole entry, looked up): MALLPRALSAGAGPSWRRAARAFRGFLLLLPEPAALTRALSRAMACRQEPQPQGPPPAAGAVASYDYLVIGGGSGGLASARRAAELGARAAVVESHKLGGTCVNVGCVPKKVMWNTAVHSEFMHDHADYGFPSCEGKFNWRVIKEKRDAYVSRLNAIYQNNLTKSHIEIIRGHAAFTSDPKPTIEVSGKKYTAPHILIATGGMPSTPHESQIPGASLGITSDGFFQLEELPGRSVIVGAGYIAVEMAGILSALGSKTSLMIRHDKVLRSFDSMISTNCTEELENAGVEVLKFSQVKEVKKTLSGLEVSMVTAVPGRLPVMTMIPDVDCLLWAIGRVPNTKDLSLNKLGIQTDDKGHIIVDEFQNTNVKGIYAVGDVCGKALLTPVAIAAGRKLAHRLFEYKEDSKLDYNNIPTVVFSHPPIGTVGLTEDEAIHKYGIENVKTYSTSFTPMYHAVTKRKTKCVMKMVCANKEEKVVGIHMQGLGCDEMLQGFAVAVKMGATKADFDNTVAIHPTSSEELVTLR
Chain of UniProt P12277 (P12277 whole entry): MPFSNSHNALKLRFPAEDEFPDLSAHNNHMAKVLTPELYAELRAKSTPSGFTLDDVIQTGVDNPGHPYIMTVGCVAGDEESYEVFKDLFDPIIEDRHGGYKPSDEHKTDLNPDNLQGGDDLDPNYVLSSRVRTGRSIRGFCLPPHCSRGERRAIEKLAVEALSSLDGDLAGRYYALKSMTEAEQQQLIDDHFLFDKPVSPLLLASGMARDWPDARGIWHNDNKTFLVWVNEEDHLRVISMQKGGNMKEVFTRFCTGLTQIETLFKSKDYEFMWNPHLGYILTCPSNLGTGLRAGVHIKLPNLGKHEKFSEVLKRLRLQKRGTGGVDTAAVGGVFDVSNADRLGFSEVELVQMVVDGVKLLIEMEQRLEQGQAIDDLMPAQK
Chain of UniProt P33981 (P33981 whole entry, looked up): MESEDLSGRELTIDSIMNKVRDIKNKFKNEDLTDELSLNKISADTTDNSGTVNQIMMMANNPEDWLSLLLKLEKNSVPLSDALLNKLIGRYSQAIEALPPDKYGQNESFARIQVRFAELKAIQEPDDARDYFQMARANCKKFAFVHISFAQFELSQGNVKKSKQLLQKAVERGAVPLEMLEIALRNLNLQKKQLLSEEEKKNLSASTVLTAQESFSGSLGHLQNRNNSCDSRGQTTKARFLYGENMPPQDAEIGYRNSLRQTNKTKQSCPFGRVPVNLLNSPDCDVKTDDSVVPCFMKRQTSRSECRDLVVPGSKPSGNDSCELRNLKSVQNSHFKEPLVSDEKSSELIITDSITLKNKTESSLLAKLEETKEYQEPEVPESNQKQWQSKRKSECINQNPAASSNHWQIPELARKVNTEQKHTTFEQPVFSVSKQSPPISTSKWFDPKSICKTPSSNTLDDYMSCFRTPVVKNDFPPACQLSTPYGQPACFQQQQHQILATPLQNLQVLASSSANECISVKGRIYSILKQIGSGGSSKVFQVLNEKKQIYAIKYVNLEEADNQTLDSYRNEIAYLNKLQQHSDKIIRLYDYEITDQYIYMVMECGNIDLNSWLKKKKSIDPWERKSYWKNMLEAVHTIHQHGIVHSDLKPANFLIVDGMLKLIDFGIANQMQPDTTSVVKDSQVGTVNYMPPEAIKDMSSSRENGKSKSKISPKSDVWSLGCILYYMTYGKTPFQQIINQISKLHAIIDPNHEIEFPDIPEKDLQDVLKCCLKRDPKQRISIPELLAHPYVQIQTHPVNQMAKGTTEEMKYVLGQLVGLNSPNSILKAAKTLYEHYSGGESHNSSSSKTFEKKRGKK
Chain of UniProt P47756 (P47756 whole entry, looked up): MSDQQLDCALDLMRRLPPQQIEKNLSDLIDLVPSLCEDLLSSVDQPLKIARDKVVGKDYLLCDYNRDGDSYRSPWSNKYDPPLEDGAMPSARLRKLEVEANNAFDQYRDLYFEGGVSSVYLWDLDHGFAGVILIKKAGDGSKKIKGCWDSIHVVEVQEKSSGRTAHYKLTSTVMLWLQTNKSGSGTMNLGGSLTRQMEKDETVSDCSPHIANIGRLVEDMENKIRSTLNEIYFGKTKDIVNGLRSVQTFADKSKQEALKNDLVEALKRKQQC
Chain of UniProt P52272 (P52272 whole entry, looked up): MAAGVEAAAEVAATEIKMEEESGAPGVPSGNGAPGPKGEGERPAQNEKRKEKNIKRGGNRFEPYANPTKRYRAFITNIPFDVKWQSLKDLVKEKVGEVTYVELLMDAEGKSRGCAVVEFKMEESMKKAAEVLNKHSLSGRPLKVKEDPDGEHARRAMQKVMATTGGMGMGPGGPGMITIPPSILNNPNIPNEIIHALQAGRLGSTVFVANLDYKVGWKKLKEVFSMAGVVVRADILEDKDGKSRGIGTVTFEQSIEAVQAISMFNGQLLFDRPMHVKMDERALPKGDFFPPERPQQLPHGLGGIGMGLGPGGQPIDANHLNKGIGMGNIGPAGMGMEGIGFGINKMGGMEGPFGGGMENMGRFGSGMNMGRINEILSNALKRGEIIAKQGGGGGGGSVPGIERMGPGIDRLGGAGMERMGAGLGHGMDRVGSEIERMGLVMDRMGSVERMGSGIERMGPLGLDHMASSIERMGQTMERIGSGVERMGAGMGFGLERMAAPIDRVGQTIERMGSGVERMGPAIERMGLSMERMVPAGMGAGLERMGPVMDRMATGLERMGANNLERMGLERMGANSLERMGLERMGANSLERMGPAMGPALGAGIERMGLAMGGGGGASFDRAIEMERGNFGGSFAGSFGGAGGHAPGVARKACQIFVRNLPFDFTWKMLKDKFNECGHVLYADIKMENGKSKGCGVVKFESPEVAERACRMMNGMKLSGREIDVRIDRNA
Chain of UniProt P12004 (P12004 whole entry, looked up): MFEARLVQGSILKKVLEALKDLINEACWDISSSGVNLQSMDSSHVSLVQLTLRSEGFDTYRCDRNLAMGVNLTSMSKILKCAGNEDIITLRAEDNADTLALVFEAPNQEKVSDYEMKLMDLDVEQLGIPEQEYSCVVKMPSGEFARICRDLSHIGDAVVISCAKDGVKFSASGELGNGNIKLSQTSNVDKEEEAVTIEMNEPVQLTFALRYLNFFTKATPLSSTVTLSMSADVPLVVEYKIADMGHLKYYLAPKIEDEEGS

Compound in the assay: COC(=O)C#Cc1ccccc1 [methyl 3-phenylpropiolate]
The assay can be described thus: log2 ratio of iodoacetamide-alkyne labeling of the cysteine site, DMSO over compound (competition); higher = stronger covalent engagement of the cysteine by the compound, active = 1 or more. The note with it: 500 µM; treatment time 1 h; system: HEK293T cell lysate. In outline: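 HEK293T lysate (2 mg/mL) was incubated with electrophile (500 µM) or vehicle for 1 h at ambient temperature and then with iodoacetamide alkyne for 1 h. Labelled proteins were clicked to sCIP-TMT reagents, pooled, digested, enriched on streptavidin and measured by Orbitrap Eclipse LC-MS/MS with FAIMS, with FragPipe quantification. The per-cysteine log2 competition ratio is mean control-channel reporter intensity over mean compound-channel reporter intensity. Across three replicates with duplicate channels, cysteines quantified in only one replicate were excluded.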
As to PCNA C62 (UniProt P12004), the “log2 ratio of iodoacetamide-alkyne labeling” value (from here on “log2 ratio”) is 0.0598.

For the target LTA4H C8 (UniProt P09960), the “log2 ratio” value is 0.273.

As for EEF2 C557 (UniProt P13639), the “log2 ratio” value is -0.298.

With CCT8 C244 (UniProt P50990), the “log2 ratio” value was 0.242.

For CKB C283 (UniProt P12277), the “log2 ratio” value was 0.217.

Turning to CAST C413 (UniProt P20810), the “log2 ratio” value is 0.756.

As to MBD3 C266 (UniProt O95983), the “log2 ratio” value was 0.0164.

Consider SHMT1 C96 (UniProt P34896), for which the “log2 ratio” value is 0.0443.

On to RPS17 C35 (UniProt P08708), for which the “log2 ratio” value is -0.00485.

ALDOA C202 (UniProt P04075): the “log2 ratio” value was -0.0261.

Turning to UniProt P49591_C438, the “log2 ratio” value was 0.0645.

As to IDH3G C81 (UniProt P51553), the “log2 ratio” value is 0.412.

For the target UniProt P49753_C401, the “log2 ratio” value was 0.0763.

In the case of GSR C102 (UniProt P00390), the “log2 ratio” value is 0.154.

For the target DNAJA1 C149 (UniProt P31689), the “log2 ratio” value is 0.14.

Turning to PPP2R1A C377 (UniProt P30153), the “log2 ratio” value is 0.919.

With UniProt P49591_C431, the “log2 ratio” value was -0.00377.

As to RPL27A C144 (UniProt P46776), the “log2 ratio” value was 0.155.

In the case of POLD1 C837 (UniProt P28340), the “log2 ratio” value is 1.16 (active).

Regarding HNRNPM C114 (UniProt P52272), the “log2 ratio” value was -0.0182.

For SRI C194 (UniProt P30626), the “log2 ratio” value was -0.125.

Turning to MDH2 C128 (UniProt P40926), the “log2 ratio” value is -0.335.

Consider GMPS C137 (UniProt P49915), for which the “log2 ratio” value is 0.217.

Turning to HSP90B1 C645 (UniProt P14625), the “log2 ratio” value was -0.0466.

On to UniProt O96017_C539, for which the “log2 ratio” value is 0.494.

Consider SMC2 C326 (UniProt O95347), for which the “log2 ratio” value is 0.547.

For PEX5 C11 (UniProt P50542), the “log2 ratio” value was 0.204.

In the case of ACADSB C175 (UniProt P45954), the “log2 ratio” value was 0.109.

On to CASP3 C184 (UniProt P42574), for which the “log2 ratio” value is 0.259.

Take MAP1B C2065 (UniProt P46821): the “log2 ratio” value is 0.623.

Consider CAPZB C206 (UniProt P47756), for which the “log2 ratio” value was 0.316.

As to RPL3 C253 (UniProt P39023), the “log2 ratio” value is 0.582.

Turning to CAPZA2 C111 (UniProt P47755), the “log2 ratio” value was 0.0355.

As to TTK C284 (UniProt P33981), the “log2 ratio” value is 0.53.

Take HSP90AA1 C420 (UniProt P07900): the “log2 ratio” value is -0.4.

Consider BCR C395 (UniProt P11274), for which the “log2 ratio” value was 1.17 (active).

Turning to FH C333 (UniProt P07954), the “log2 ratio” value is 0.338.
